Source: PubChem (The Scripps Research Institute Molecular Screening Center)
sPLA2-III inh = Blocks human group III sPLA2 activity. Q9NZ20. QFRET BODIPY PC-A2 liposome hydrolysis, fluorescence. inhibition, % at 12.2 µM. 370,000 compounds, 0.56% hits;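 active = inhibition above mean plus 3 SD of compounds lying within the high and low control bounds, cut at about 19% in these data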;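 note: 0% = median of test compound wells and 100% = no enzyme DMSO wells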
Target sequence (Q9NZ20 whole entry, looked up): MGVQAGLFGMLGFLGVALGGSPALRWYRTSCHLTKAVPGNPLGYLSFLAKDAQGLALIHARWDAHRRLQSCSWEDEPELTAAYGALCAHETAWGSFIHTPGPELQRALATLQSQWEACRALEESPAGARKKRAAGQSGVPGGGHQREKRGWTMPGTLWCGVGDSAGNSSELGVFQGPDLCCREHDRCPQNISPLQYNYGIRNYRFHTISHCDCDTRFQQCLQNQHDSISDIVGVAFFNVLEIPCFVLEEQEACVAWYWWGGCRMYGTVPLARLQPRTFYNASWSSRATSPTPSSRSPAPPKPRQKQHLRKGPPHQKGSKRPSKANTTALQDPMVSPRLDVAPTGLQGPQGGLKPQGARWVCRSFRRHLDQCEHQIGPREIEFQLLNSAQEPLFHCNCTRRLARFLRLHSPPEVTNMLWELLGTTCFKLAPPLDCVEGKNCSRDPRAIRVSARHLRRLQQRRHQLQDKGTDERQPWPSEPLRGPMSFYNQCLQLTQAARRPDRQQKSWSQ
rCAG binder = binds r(CAG) RNA repeats; inhibition, % at 3 µM; r(CAG) RNA repeat, TO-PRO-1 dye displacement fluorescence; AID 651821; 370,000 compounds, 1.3% hits;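 active = inhibition above the plate cutoff, the mean of all test compounds on that plate plus 3 SD, cut at about 35% in these data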;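 note: 0% = DMSO alone and 100% = 100 µM mitoxantrone as full dye displacement; higher means more dye released from RNA so lower well fluorescence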
MsrA act = bovine methionine sulfoxide reductase A activation. activation, % at 10.6 µM. 360,000 compounds, 0.3% hits. AID 602163. purified bovine MsrA, absorbance read-out; in the data active = activation above about 7.5%;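 note: 0% = vehicle and 100% = reference activator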
MsrA inh = inhibits bovine methionine sulfoxide reductase A; purified bovine MsrA, absorbance read-out; inhibition, % at 15.5 µM; 360,000 compounds, 0.75% hits; AID 651718; in the data active = inhibition above about 4.5%;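 note: 0% = vehicle wells with enzyme and 100% = reference inhibitor wells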
rCAG bind conf = r(CAG) RNA repeat binding, confirmation | inhibition, % at 3 µM | shares compounds with rCAG binder | 4,300 compounds, 70% hits | AID 652065 | TO-PRO-1 dye displacement fluorescence;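 active = inhibition above a per-plate cutoff, the mean inhibition of sample wells plus 3 SD, cut at about 35% in these data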;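 note: loss of TO-PRO-1 fluorescence as compound displaces dye from 1x1 AA loop RNA; 0% = DMSO only wells and 100% = 100 µM mitoxantrone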
DNA CAG counter = counter-screen for rCAG RNA binders: DNA CAG dye complex inhibitors | shares compounds with rCAG binder | inhibition, % at 3 µM | 4,300 compounds, 94% hits | d(CAG) DNA oligo TO-PRO-1 dye displacement, fluorescence;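 active = inhibition above its plate's cutoff, the mean test-well inhibition plus 3 SD, cut at about 4.8% in these data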;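 note: 0% = DNA dye mix with DMSO and 100% = 100 µM mitoxantrone; hits displace the dye from DNA and so lower well fluorescence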
dCAG dye DR = disrupts DNA CAG TO-PRO-1 complex in dose response; shares compounds with rCAG binder; DNA CAG/GTC duplex TO-PRO-1 dye displacement fluorescence; IC50, µM; 250 compounds, 20% hits; AID 686960; in the data active = IC50 below about 10 µM
Active calls of the source: *; i = inactive; nt = no result given; ! = a repeat was not active. Sampled rows, rich in hits. Any-hit rate of the full collection: about 2.8%.

SMILES	sPLA2-III inh	rCAG binder	MsrA act	MsrA inh	rCAG bind conf	DNA CAG counter	others
O=C(NCc1ccco1)c1ccccc1NS(=O)(=O)c1ccc(Br)s1	-48.4	44.2*	-2.0	-0.1	47.6*	16.4*
CC(/C=C1\SC(=S)N(NC(=O)c2ccncc2)C1=O)=C\c1ccccc1	-15.6	42.4*	-3.3	1.2	30.8	9.3*
O=C(NC(=S)Nc1ccc(Cl)c(C(=O)O)c1)c1cccc(COc2ccccc2)c1	-21.2	70.8*	-6.5	0.3	67.5*	29.6*
Cc1cc(NS(=O)(=O)c2ccc(Nc3nc(-c4ccc(C)c(C)c4)cs3)cc2)no1	-119.2	88.1*	-5.0	0.7	84.0*	54.5*
COc1ccc2nc3cccc(OC)c3nc2c1	0.8	0.8	1.3	1.2	nt	nt
CCOC(=O)c1ccc(NC(=O)/C=C/c2cccs2)cc1	-33.7	3.6	-7.7	3.3	nt	nt
CCn1ncc([N+](=O)[O-])c1C(=O)Nc1nc2cccc(C)c2s1	-3.8	7.9	-6.0	-0.5	nt	nt
CCOC(=O)N1CCN(C(=O)CNC(=O)c2nn(-c3ccc(OC)c(Cl)c3)c(=O)c3ccccc23)CC1	-0.6	39.1*	0.2	-0.4	4.0	3.8
Cc1noc(NS(=O)(=O)c2ccc(N/C=C/C(=O)c3ccc(F)cc3)cc2)c1C	-9.7	14.0	-6.8	3.2	nt	nt
CCOC(=O)c1c(NC(=O)C[n+]2ccc(N(C)C)cc2)sc(C)c1C	-4.4	1.2	-1.6	-0.5	nt	nt
CCOC(=O)Cc1csc(NC(=O)Cc2ccccc2)n1	-0.7	1.9	-6.9	0.6	nt	nt
CCc1ccc(N=C2NC(=O)/C(=C/c3cc(OC)c(O)c(OC)c3)S2)cc1	-29.6	41.6*	0.1	1.7	39.8*	16.0*
O=c1c(O)c(-c2cc(O)c(O)c(O)c2)oc2cc(O)cc(O)c12	7.8	47.1*	-5.8	4.2	55.9*	18.7*	dCAG dye DR=>29.9
CC(=O)c1sc(NS(=O)(=O)c2ccc(C)cc2)nc1C	-8.3	9.3	-16.3	3.8	nt	nt
O=C(Nc1ccc2c(c1)C(=O)N(C1CCCCC1)C2=O)C1CCCO1 (stereo not drawn)	-4.1	-1.3	-4.7	1.5	nt	nt
Cc1ccc(-c2csc(NC(=O)CSc3nnc4c(n3)[nH]c3ccccc34)n2)cc1	-3.6	35.1*	0.8	0.8	29.4	18.0*
O=C(/C=C(\O)c1ccccc1)C(=O)NNC(=O)c1ccccc1	3.6	13.6	-3.2	0.6	nt	nt
Cc1ccc(-c2nc3ccc(Cl)cn3c2Cc2cccc(Cl)c2)cc1	-42.4	59.1*	-2.9	0.7	42.0*	10.1*
Cc1ccc(CNC(=O)c2ccc(Cl)c(S(N)(=O)=O)c2)n1C	-6.8	16.4	-2.6	0.7	nt	nt
Cc1cccc(S(=O)(=O)NC(=O)C2(C)CCN2C(=O)Cc2ccc(-c3ccccc3)cc2)c1 (stereo not drawn)	-31.8	52.8*	1.6	-0.1	49.0*	15.0*
N#CC1=C(S)N(c2ccccc2)C(c2ccc(-c3cc(Cl)ccc3Cl)o2)NC1=O (stereo not drawn)	-13.2	58.7*	-8.8	-2.0	54.8*	18.4*	dCAG dye DR=5.5*
Cc1nc(NS(=O)(=O)c2ccccc2)sc1C(=O)NNS(=O)(=O)c1ccccc1	1.9	17.2	-5.6	1.9	nt	nt
O=C1S/C(=C\C=C\c2ccco2)C(=O)N1c1ccc(O)cc1	-1.6	37.6*	-6.2	2.1	17.8	9.9*
O=C(O)c1ccc(NS(=O)(=O)c2ccc(Cl)c(C(=O)Nc3ccccc3)c2)cc1	-0.9	3.4	-4.0	-0.1	nt	nt
COc1cc(/C=C/C(=O)Nc2cccc(S(=O)(=O)N3CCOCC3)c2)ccc1OCC#N	-21.2	7.5	-9.3	1.7	nt	nt
SMILES	sPLA2-III inh	rCAG binder	MsrA act	MsrA inh	rCAG bind conf	DNA CAG counter	others
COc1ccc(CC(=O)NNC(=O)c2ccccn2)cc1	0.1	0.6	-2.0	-0.5	nt	nt
COc1ccc(NC(=O)CSc2nc(O)cc(=O)[nH]2)c(OC)c1	5.8	47.4*	-1.2	0.9	4.2	1.9
COc1ccc(NC(=O)c2ccccc2N(Cc2ccccc2)S(C)(=O)=O)cc1	-4.4	-3.0	-1.0	0.0	nt	nt
O=C(NCCc1ccc(Cl)cc1)c1ccc2c(=O)[nH]c3c(C(=O)NCC4CCCO4)sc(=S)n3c2c1 (stereo not drawn)	-1.1	43.5*	nt	-0.4	85.3*	70.1*
O=C(Nc1ccc(Br)cc1C(=O)O)c1ccc2c(c1)C(=O)N(Cc1ccccc1)C2=O	0.8	49.0*	-1.9	-0.5	87.1*	76.6*
CCN1CCN=C1Nc1ccccc1	2.0	-1.5	1.0	1.5	nt	nt
Nc1ncnc(Nc2cccc(F)c2)n1	-3.6	-0.4	-2.0	-1.1	nt	nt
COc1ccc(NS(=O)(=O)c2cccc(NC(=O)c3ccc(S(=O)(=O)N4CCCCCC4)cc3)c2)cc1	nt	nt	-2.9	nt	nt	nt
Cc1cccn2c(CN(C)CCC3CCCCO3)c(C(=O)N3CCCCC3)nc12 (stereo not drawn)	-2.1	-10.4	-3.5	-0.1	nt	nt
CCOC(=O)c1sc(NC(=O)C(C)Sc2nnc(N)s2)nc1C (stereo not drawn)	0.8	4.3	-0.8	-0.3	nt	nt
N=C1/C(=C\c2ccc(-c3cccc(C(=O)O)c3)o2)C(=O)N=C2SC=C(c3ccccc3)N12	-18.1	85.8*	-4.7	0.8	91.3*	69.9*
O=C(/C=C/c1ccc([N+](=O)[O-])cc1)Nc1cccc(C(=O)Nc2ccccc2C(=O)O)c1	-16.9	44.0*	-12.5	0.0	82.7*	50.5*
COc1ccc(CCNC(=O)COC(=O)c2cc(=O)[nH]c3ccccc23)cc1	6.6	0.1	0.4	0.3	nt	nt
COc1ccc2oc(/C=C/N(C)C)c(C(=O)c3ccc(Cl)cc3)c2c1	1.7	39.5*	-9.8	0.8	10.6	9.7*
c1cn2c(NC3CCCCC3)c(-c3ccc(SC4CCCCC4)cc3)nc2cn1	-2.5	49.7*!	-1.6	-0.5	36.8*	8.3*	dCAG dye DR=>29.9
Cc1ccc(-n2c(O)c(C=Nc3ccccc3-c3n[nH]c(=S)[nH]c3=O)c3ccccc3c2=O)c(C)c1	0.5	72.2*	-0.5	1.4	87.5*	56.6*
COc1ccc(OC)c2nc(-c3ccncc3)ccc12	5.2	-3.6	-0.8	1.2	nt	nt
O=C(CC(C(=O)O)c1ccc(Cl)cc1Cl)c1ccc(Cl)cc1 (stereo not drawn)	-11.3	40.5*	-3.5	0.3	21.1	3.6
COc1ccc(-c2csc(N(CCc3ccccc3)C(=O)COc3ccccc3)n2)cc1	3.9	6.8	-9.5	0.7	nt	nt
Cc1ccc(-c2nnc(SCC(=O)c3ccc(O)c(O)c3)n2-c2ccc(Cl)cc2)cc1	1.6	40.9*	nt	nt	42.6*	17.4*
COc1ccc(C(C)=NNc2ccc([N+](=O)[O-])cc2S(=O)(=O)Nc2ccccc2C(=O)O)c(OC)c1	-15.9	76.8*	-3.7	1.5	93.0*	78.2*
